# Assay results from PubChem BioAssay (NCI).
# This is part of a sample that, as a whole, favours compounds with a hit. Of some 79,000 tested, about 15% had one in any assay. A number with no mark means an inactive call. Calls of active or inactive are those of the source. No stated cut-off is given here; in the data, active means growth inhibition above about 70%; inactive means the rest.
# Legend:
# [1] = NCI Yeast Anticancer Drug Screen. Data for the rad52 strain (AID 147);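 further: 0% = growth of vehicle-treated control cultures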; conditions: S. cerevisiae rad52 mutant growth inhibition, active compounds read high
# Summary of the method: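 Screen used a yeast mutant impaired in DNA repair. After compound exposure, growth was measured. Values reflect inhibition compared with vehicle-treated cells.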
# [2] = NCI Yeast Anticancer Drug Screen. Data for the wt1 strain (AID 149);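 further: 0% = growth of vehicle-treated wt1 cultures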; conditions: S. cerevisiae wt1 strain (SPY 50644) growth inhibition, active compounds read high
# Summary of the method: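 Growth inhibition read against vehicle controls after compound exposure of the wt1 yeast strain.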
# [3] = NCI Yeast Anticancer Drug Screen. Data for the rad50EPP+ strain (AID 151);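 further: 0% = growth of vehicle-treated control cultures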; conditions: S. cerevisiae rad50 mutant strain, active compounds read high
# Summary of the method: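 Exposing the rad50EPP+ strain to each compound, growth was compared with vehicle-only cultures to give inhibition.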
# [4] = NCI Yeast Anticancer Drug Screen. Data for the mgt1 strain (AID 153); conditions: S. cerevisiae mgt1 mutant growth inhibition, active compounds read high
# Summary of the method: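 Genetically defined yeast (mgt1) treated with compound; inhibition of growth expressed against vehicle-treated controls.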
# [5] = NCI Yeast Anticancer Drug Screen. Data for the rad50 strain (AID 155);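 further: 0% = growth of vehicle-only cultures of the same strain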; conditions: S. cerevisiae rad50 strain growth inhibition, active compounds read high
# Summary of the method: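 Readout: growth inhibition relative to vehicle-treated cultures. Compound exposure was carried out in a genetically defined yeast strain deficient in DNA damage repair.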
# [6] = NCI Yeast Anticancer Drug Screen. Data for the mec2-1 strain (AID 157); conditions: S. cerevisiae mec2-1 strain, active compounds read high
# Summary of the method: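 Readout is yeast growth inhibition, normalised to vehicle-treated controls, in the mec2-1 strain exposed to compound.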
# [7] = NCI Yeast Anticancer Drug Screen. Data for the rad14 strain (AID 159);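 further: 0% = growth of vehicle-treated control cultures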; conditions: S. cerevisiae rad14 strain growth inhibition, active compounds read high
# Summary of the method: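 Growth inhibition vs vehicle controls; genetically altered yeast strain (DNA damage repair defect) treated with test compounds.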
# [8] = NCI Yeast Anticancer Drug Screen. Data for the sgs1 mgt1 strain (AID 161);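 further: 0% = growth of cultures given vehicle only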; conditions: S. cerevisiae sgs1 mgt1 strain, active compounds read high
# Summary of the method: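 Yeast cells carrying a defined DNA-repair defect were exposed to test compounds. Growth inhibition was measured relative to vehicle-treated controls.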
# [9] = NCI Yeast Anticancer Drug Screen. Data for the CLN2oe strain (AID 163);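 further: 0% = growth of vehicle-only control cultures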; conditions: S. cerevisiae CLN2oe strain, active compounds read high
# Summary of the method: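 Values reflect how much compound exposure reduced yeast growth, referenced to vehicle-exposed cells. Assay organism is a strain with a defined genetic change affecting cell-cycle control.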
# [10] = NCI Yeast Anticancer Drug Screen. Data for the cln2 rad14 strain (AID 165);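 further: 0% = growth equal to vehicle treated cultures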; conditions: S. cerevisiae cln2 rad14 strain, active compounds read high
# Summary of the method: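 Relative to vehicle controls, growth inhibition of compound-treated cln2 rad14 yeast was recorded.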
# [11] = NCI Yeast Anticancer Drug Screen. Data for the bub3 strain (AID 167); conditions: S. cerevisiae bub3 mutant strain, active compounds read high
# Summary of the method: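 Readout: yeast growth inhibition, expressed relative to vehicle-only wells. The test organism is a mutant strain from a panel with lesions in DNA repair or checkpoint genes.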
# [12] = NCI Yeast Anticancer Drug Screen. Data for the wt2 strain (AID 169);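 further: 0% = growth of vehicle-treated yeast cultures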; conditions: S. cerevisiae wt2 strain growth inhibition, active compounds read high
# Summary of the method: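 Values express reduction in yeast growth under compound treatment, referenced to vehicle-treated cells.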
# [13] = NCI Yeast Anticancer Drug Screen. Data for the mlh1 strain (AID 171);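 further: 0% = growth of vehicle-treated control cultures of the same strain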; conditions: S. cerevisiae mlh1 strain growth inhibition, active compounds read high
# Summary of the method: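 Steps: expose the defined-mutant yeast strain to compound; expose a parallel culture to vehicle; measure growth; express compound effect as inhibition relative to the vehicle culture.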
# [14] = NCI Yeast Anticancer Drug Screen. Data for the sgs1 strain (AID 173);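 further: 0% = growth of vehicle-only control cultures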; conditions: S. cerevisiae sgs1 mutant, active compounds read high
# Summary of the method: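 Treat defined-mutant yeast with compound; measure growth; calculate inhibition relative to vehicle-treated cells.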
# [15] = NCI Yeast Anticancer Drug Screen. Data for the mlh1 rad18 strain (AID 175); conditions: S. cerevisiae mlh1 rad18 strain growth inhibition, active compounds read high
# Summary of the method: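 Test agents were incubated with a yeast strain of defined genotype (DNA damage repair defect). Inhibition of growth was derived by comparison with vehicle-exposed cultures.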
# [16] = NCI Yeast Anticancer Drug Screen. Data for the rad18 strain (AID 177); conditions: S. cerevisiae rad18 mutant growth inhibition, active compounds read high
# Summary of the method: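 A genetically defined yeast mutant impaired in DNA damage repair was treated with test compounds, then its growth was measured against cultures receiving vehicle alone.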
# [17] = at 5.0 µM (retest, dose inferred, filed as 0.5)
# [18] = at 50.0 µM (retest, dose inferred, filed as 5.0)
structure (smiles),measurement,setting,value
NC1=NCC(c2ccc(Cl)cc2)O1 (stereo not drawn),growth inhibition,[1]; at 1.2 µM,-4%
same,growth inhibition,[1]; at 3.7 µM,-2%
same,growth inhibition,[1]; at 11.0 µM,-5%
same,growth inhibition,[1]; at 33.0 µM,-8%
same,growth inhibition,[1]; at 100.0 µM,47%
same,growth inhibition,[2]; at 1.2 µM,-5%
same,growth inhibition,[2]; at 3.7 µM,-4%
same,growth inhibition,[2]; at 11.0 µM,-7%
same,growth inhibition,[2]; at 33.0 µM,-5%
same,growth inhibition,[2]; at 100.0 µM,3%
same,growth inhibition,[3]; at 1.2 µM,-2%
same,growth inhibition,[3]; at 3.7 µM,0%
same,growth inhibition,[3]; at 11.0 µM,0%
same,growth inhibition,[3]; at 33.0 µM,4%
same,growth inhibition,[3]; at 100.0 µM,4%
same,growth inhibition,[4]; at 1.2 µM,-3%
same,growth inhibition,[4]; at 3.7 µM,-4%
same,growth inhibition,[4]; at 11.0 µM,-2%
same,growth inhibition,[4]; at 33.0 µM,5%
same,growth inhibition,[4]; at 100.0 µM,50%
same,growth inhibition,[5]; at 1.2 µM,-1%
same,growth inhibition,[5]; at 3.7 µM,-4%
same,growth inhibition,[5]; [17],-151%
same,growth inhibition,[5]; at 11.0 µM,7%
same,growth inhibition,[5]; at 33.0 µM,11%
same,growth inhibition,[5]; [18],17%
same,growth inhibition,[5]; at 50.0 µM,57.8%
same,growth inhibition,[5]; at 100.0 µM,49%
same,growth inhibition,[6]; at 1.2 µM,1%
same,growth inhibition,[6]; at 3.7 µM,-1%
same,growth inhibition,[6]; [17],-51%
same,growth inhibition,[6]; at 11.0 µM,3%
same,growth inhibition,[6]; at 33.0 µM,1%
same,growth inhibition,[6]; [18],10%
same,growth inhibition,[6]; at 50.0 µM,13.3%
same,growth inhibition,[6]; at 100.0 µM,44%
same,growth inhibition,[7]; at 1.2 µM,-2%
same,growth inhibition,[7]; at 3.7 µM,-3%
same,growth inhibition,[7]; at 11.0 µM,-1%
same,growth inhibition,[7]; at 33.0 µM,2%
same,growth inhibition,[7]; at 100.0 µM,52%
same,growth inhibition,[8]; [17],-62%
same,growth inhibition,[8]; [18],17%
same,growth inhibition,[8]; at 50.0 µM,50.2%
same,growth inhibition,[9]; at 1.2 µM,-2%
same,growth inhibition,[9]; at 3.7 µM,-2%
same,growth inhibition,[9]; at 11.0 µM,3%
same,growth inhibition,[9]; at 33.0 µM,1%
same,growth inhibition,[9]; at 100.0 µM,50%
same,growth inhibition,[10]; [17],-64%
same,growth inhibition,[10]; [18],7%
same,growth inhibition,[10]; at 50.0 µM,31.1%
same,growth inhibition,[11]; at 1.2 µM,-11%
same,growth inhibition,[11]; at 3.7 µM,-9%
same,growth inhibition,[11]; [17],-76%
same,growth inhibition,[11]; at 11.0 µM,-4%
same,growth inhibition,[11]; at 33.0 µM,-6%
same,growth inhibition,[11]; [18],27%
same,growth inhibition,[11]; at 50.0 µM,39.4%
same,growth inhibition,[11]; at 100.0 µM,49%
same,growth inhibition,[12]; at 1.2 µM,-1%
same,growth inhibition,[12]; at 3.7 µM,0%
same,growth inhibition,[12]; at 11.0 µM,0%
same,growth inhibition,[12]; at 33.0 µM,-1%
same,growth inhibition,[12]; at 100.0 µM,47%
same,growth inhibition,[13]; at 1.2 µM,7%
same,growth inhibition,[13]; at 3.7 µM,-5%
same,growth inhibition,[13]; at 11.0 µM,-5%
same,growth inhibition,[13]; at 33.0 µM,-4%
same,growth inhibition,[13]; at 100.0 µM,47%
same,growth inhibition,[14]; at 1.2 µM,0%
same,growth inhibition,[14]; at 3.7 µM,-1%
same,growth inhibition,[14]; at 11.0 µM,-2%
same,growth inhibition,[14]; at 33.0 µM,-2%
same,growth inhibition,[14]; at 100.0 µM,48%
same,growth inhibition,[15]; [17],-135%
same,growth inhibition,[15]; [18],81% (active)
same,growth inhibition,[15]; at 50.0 µM,50.4%
same,growth inhibition,[16]; at 1.2 µM,-4%
same,growth inhibition,[16]; at 3.7 µM,-3%
same,growth inhibition,[16]; at 11.0 µM,-3%
same,growth inhibition,[16]; at 33.0 µM,-3%
same,growth inhibition,[16]; at 100.0 µM,48%
